Measurements reported in publication PMC11006913.

Legend:
Test in all cases: PBM; 200 nM protein, PBS
Details in all cases: dsDNA, one strand shown
[1] = molecular target: HESX1 (Homo sapiens, UniProt Q9UBX0 95-180, R165K)
[2] = molecular target: HESX1 (Homo sapiens, UniProt Q9UBX0 95-180)
[3] = molecular target: HESX1 (Homo sapiens, UniProt Q9UBX0 95-180, R109Q)
[4] = molecular target: HESX1 (Homo sapiens, UniProt Q9UBX0 95-180, P111T)
[5] = molecular target: HESX1 (Homo sapiens, UniProt Q9UBX0 95-180, F115L)
Sequence of HESX1 (Homo sapiens, UniProt Q9UBX0 95-180, F115L) (Q9UBX0 95-180 F115L): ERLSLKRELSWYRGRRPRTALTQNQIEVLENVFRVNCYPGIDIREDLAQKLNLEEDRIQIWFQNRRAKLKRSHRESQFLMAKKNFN

[6] = molecular target: PRRX1 (Homo sapiens, UniProt P54821 80-166, F113S)
Sequence of PRRX1 (Homo sapiens, UniProt P54821 80-166, F113S) (P54821 80-166 F113S): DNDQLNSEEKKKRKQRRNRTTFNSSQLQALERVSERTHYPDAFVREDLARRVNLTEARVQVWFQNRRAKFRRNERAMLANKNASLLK

[7] = molecular target: PRRX1 (Homo sapiens, UniProt P54821 80-166)
Sequence of PRRX1 (Homo sapiens, UniProt P54821 80-166) (P54821 80-166): as the sequence (P54821 80-166 F113S) above, with S34F counted along it

[8] = molecular target: MSX2 (Homo sapiens, UniProt P35548 130-214, R199I)
Sequence of MSX2 (Homo sapiens, UniProt P35548 130-214, R199I) (P35548 130-214 R199I): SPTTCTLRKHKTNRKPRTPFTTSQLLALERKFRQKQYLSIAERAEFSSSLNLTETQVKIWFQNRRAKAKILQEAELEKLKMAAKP

[9] = molecular target: MSX2 (Homo sapiens, UniProt P35548 130-214, F161Y)
Sequence of MSX2 (Homo sapiens, UniProt P35548 130-214, F161Y) (P35548 130-214 F161Y): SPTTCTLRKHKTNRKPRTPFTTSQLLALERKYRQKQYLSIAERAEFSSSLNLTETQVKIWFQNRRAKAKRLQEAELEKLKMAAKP

[10] = molecular target: ALX4 (Homo sapiens, UniProt Q9H161 200-286)
Sequence of ALX4 (Homo sapiens, UniProt Q9H161 200-286) (Q9H161 200-286): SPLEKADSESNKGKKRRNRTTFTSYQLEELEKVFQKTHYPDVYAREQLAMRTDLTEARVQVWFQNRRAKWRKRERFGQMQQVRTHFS

[11] = molecular target: ALX4 (Homo sapiens, UniProt Q9H161 200-286, Q225E)
Sequence of ALX4 (Homo sapiens, UniProt Q9H161 200-286, Q225E) (Q9H161 200-286 Q225E): as the sequence (Q9H161 200-286) above, with Q26E counted along it

[12] = molecular target: ALX1 (Homo sapiens, UniProt Q15699 118-204, L144V)
Sequence of ALX1 (Homo sapiens, UniProt Q15699 118-204, L144V) (Q15699 118-204 L144V): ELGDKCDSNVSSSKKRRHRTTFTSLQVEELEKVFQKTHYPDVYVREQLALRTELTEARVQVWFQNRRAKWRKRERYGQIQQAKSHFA

[13] = molecular target: ALX1 (Homo sapiens, UniProt Q15699 118-204, L144R)
Sequence of ALX1 (Homo sapiens, UniProt Q15699 118-204, L144R) (Q15699 118-204 L144R): as the sequence (Q15699 118-204 L144V) above, with V27R counted along it

[14] = molecular target: PROP1 (Homo sapiens, UniProt O75360 56-141)
Sequence of PROP1 (Homo sapiens, UniProt O75360 56-141) (O75360 56-141): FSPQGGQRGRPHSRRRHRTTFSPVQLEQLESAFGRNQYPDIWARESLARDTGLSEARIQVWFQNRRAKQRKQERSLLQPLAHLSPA

[15] = molecular target: PROP1 (Homo sapiens, UniProt O75360 56-141, R99H)
Sequence of PROP1 (Homo sapiens, UniProt O75360 56-141, R99H) (O75360 56-141 R99H): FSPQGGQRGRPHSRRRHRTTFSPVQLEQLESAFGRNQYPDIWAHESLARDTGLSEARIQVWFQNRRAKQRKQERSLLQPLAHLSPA

[16] = molecular target: ALX3 (Homo sapiens, UniProt O95076 139-225, L168Q)
Sequence of ALX3 (O95076 139-225 L168Q): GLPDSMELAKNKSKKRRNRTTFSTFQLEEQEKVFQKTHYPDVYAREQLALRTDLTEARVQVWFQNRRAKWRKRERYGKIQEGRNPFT

[17] = molecular target: PROP1 (Homo sapiens, UniProt O75360 56-141, F88S)
Sequence of PROP1 (Homo sapiens, UniProt O75360 56-141, F88S) (O75360 56-141 F88S): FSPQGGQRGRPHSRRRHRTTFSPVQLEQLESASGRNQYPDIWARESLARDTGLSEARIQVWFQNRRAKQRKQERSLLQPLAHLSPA

[18] = molecular target: ALX1 (Homo sapiens, UniProt Q15699 118-204)
Sequence of ALX1 (Homo sapiens, UniProt Q15699 118-204) (Q15699 118-204): as the sequence (Q15699 118-204 L144V) above, with V27L counted along it

Sequence of HESX1 (Homo sapiens, UniProt Q9UBX0 95-180) (Q9UBX0 95-180): as the sequence (Q9UBX0 95-180 F115L) above, with L21F counted along it
Sequence of HESX1 (Homo sapiens, UniProt Q9UBX0 95-180, R165K) (Q9UBX0 95-180 R165K): as the sequence (Q9UBX0 95-180 F115L) above, with L21F, R71K counted along it
Sequence of HESX1 (Homo sapiens, UniProt Q9UBX0 95-180, R109Q) (Q9UBX0 95-180 R109Q): as the sequence (Q9UBX0 95-180 F115L) above, with R15Q, L21F counted along it
Sequence of HESX1 (Homo sapiens, UniProt Q9UBX0 95-180, P111T) (Q9UBX0 95-180 P111T): as the sequence (Q9UBX0 95-180 F115L) above, with P17T, L21F counted along it

For CAGGCCGG, the binding signal [1] was 6.44 upbm affinity estimate (log intensity, higher = more binding, comparable within an allelic series), the binding signal [2] was 6.33 upbm affinity estimate (log intensity, higher = more binding, comparable within an allelic series) and the binding signal [3] was 6.48 upbm affinity estimate (log intensity, higher = more binding, comparable within an allelic series). For the same sequence, the binding signal [4] was 6.33 upbm affinity estimate (log intensity, higher = more binding, comparable within an allelic series) and the binding signal [5] was 6.4 upbm affinity estimate (log intensity, higher = more binding, comparable within an allelic series).
CGCCTAGC was tested, and the binding signal [1] was 6.27 upbm affinity estimate (log intensity, higher = more binding, comparable within an allelic series), the binding signal [6] was 9.26 upbm affinity estimate (log intensity, higher = more binding, comparable within an allelic series) and the binding signal [2] was 6.37 upbm affinity estimate (log intensity, higher = more binding, comparable within an allelic series). The binding signal [3] was 6.4 upbm affinity estimate (log intensity, higher = more binding, comparable within an allelic series), the binding signal [4] was 6.38 upbm affinity estimate (log intensity, higher = more binding, comparable within an allelic series) and the binding signal [5] was 6.57 upbm affinity estimate (log intensity, higher = more binding, comparable within an allelic series). The binding signal [7] was 9.27 upbm affinity estimate (log intensity, higher = more binding, comparable within an allelic series).
In the case of TAATTGTA, the binding signal [1] is reported as 11.4 upbm affinity estimate (log intensity, higher = more binding, comparable within an allelic series), the binding signal [2] is reported as 11.8 upbm affinity estimate (log intensity, higher = more binding, comparable within an allelic series) and the binding signal [8] is reported as 12.5 upbm affinity estimate (log intensity, higher = more binding, comparable within an allelic series). The binding signal [3] was 8.46 upbm affinity estimate (log intensity, higher = more binding, comparable within an allelic series), the binding signal [4] was 10.1 upbm affinity estimate (log intensity, higher = more binding, comparable within an allelic series) and the binding signal [9] was 13.3 upbm affinity estimate (log intensity, higher = more binding, comparable within an allelic series). The binding signal [5] was 7.75 upbm affinity estimate (log intensity, higher = more binding, comparable within an allelic series).
In the case of ATTAAGGA, the binding signal [1] is reported as 8.58 upbm affinity estimate (log intensity, higher = more binding, comparable within an allelic series) and the binding signal [2] is reported as 9.12 upbm affinity estimate (log intensity, higher = more binding, comparable within an allelic series).
For AATTATCT, the binding signal [1] was 11.8 upbm affinity estimate (log intensity, higher = more binding, comparable within an allelic series), the binding signal [10] was 13.6 upbm affinity estimate (log intensity, higher = more binding, comparable within an allelic series) and the binding signal [6] was 11.2 upbm affinity estimate (log intensity, higher = more binding, comparable within an allelic series). For the same sequence, the binding signal [11] was 12.7 upbm affinity estimate (log intensity, higher = more binding, comparable within an allelic series), the binding signal [2] was 11.8 upbm affinity estimate (log intensity, higher = more binding, comparable within an allelic series) and the binding signal [8] was 12.3 upbm affinity estimate (log intensity, higher = more binding, comparable within an allelic series). For the same sequence, the binding signal [12] was 11.6 upbm affinity estimate (log intensity, higher = more binding, comparable within an allelic series), the binding signal [13] was 11.3 upbm affinity estimate (log intensity, higher = more binding, comparable within an allelic series) and the binding signal [14] was 11.1 upbm affinity estimate (log intensity, higher = more binding, comparable within an allelic series). The binding signal [3] was 8.47 upbm affinity estimate (log intensity, higher = more binding, comparable within an allelic series), the binding signal [15] was 10.8 upbm affinity estimate (log intensity, higher = more binding, comparable within an allelic series) and the binding signal [16] was 10.3 upbm affinity estimate (log intensity, higher = more binding, comparable within an allelic series). For the same sequence, the binding signal [4] was 10.2 upbm affinity estimate (log intensity, higher = more binding, comparable within an allelic series), the binding signal [17] was 7.79 upbm affinity estimate (log intensity, higher = more binding, comparable within an allelic series) and the binding signal [9] was 13 upbm affinity estimate (log intensity, higher = more binding, comparable within an allelic series). For the same sequence, the binding signal [5] was 7.77 upbm affinity estimate (log intensity, higher = more binding, comparable within an allelic series), the binding signal [18] was 12.1 upbm affinity estimate (log intensity, higher = more binding, comparable within an allelic series) and the binding signal [7] was 13.2 upbm affinity estimate (log intensity, higher = more binding, comparable within an allelic series).
AGAGCTCT was tested, and the binding signal [1] was 6.34 upbm affinity estimate (log intensity, higher = more binding, comparable within an allelic series), the binding signal [2] was 6.42 upbm affinity estimate (log intensity, higher = more binding, comparable within an allelic series) and the binding signal [12] was 6.52 upbm affinity estimate (log intensity, higher = more binding, comparable within an allelic series). For the same sequence, the binding signal [13] was 6.57 upbm affinity estimate (log intensity, higher = more binding, comparable within an allelic series), the binding signal [3] was 6.48 upbm affinity estimate (log intensity, higher = more binding, comparable within an allelic series) and the binding signal [4] was 6.53 upbm affinity estimate (log intensity, higher = more binding, comparable within an allelic series). For the same sequence, the binding signal [5] was 6.38 upbm affinity estimate (log intensity, higher = more binding, comparable within an allelic series) and the binding signal [18] was 6.26 upbm affinity estimate (log intensity, higher = more binding, comparable within an allelic series).
CACGGCGG was tested, and the binding signal [1] was 6.53 upbm affinity estimate (log intensity, higher = more binding, comparable within an allelic series), the binding signal [2] was 6.43 upbm affinity estimate (log intensity, higher = more binding, comparable within an allelic series) and the binding signal [3] was 6.49 upbm affinity estimate (log intensity, higher = more binding, comparable within an allelic series). The binding signal [4] was 6.56 upbm affinity estimate (log intensity, higher = more binding, comparable within an allelic series) and the binding signal [5] was 6.49 upbm affinity estimate (log intensity, higher = more binding, comparable within an allelic series).
With CGCCACGA the binding signal [1] was 6.55 upbm affinity estimate (log intensity, higher = more binding, comparable within an allelic series), the binding signal [2] was 6.36 upbm affinity estimate (log intensity, higher = more binding, comparable within an allelic series) and the binding signal [3] was 6.47 upbm affinity estimate (log intensity, higher = more binding, comparable within an allelic series). The binding signal [4] was 6.47 upbm affinity estimate (log intensity, higher = more binding, comparable within an allelic series) and the binding signal [5] was 6.57 upbm affinity estimate (log intensity, higher = more binding, comparable within an allelic series).
With CGGCACGC the binding signal [1] was 6.6 upbm affinity estimate (log intensity, higher = more binding, comparable within an allelic series), the binding signal [2] was 6.41 upbm affinity estimate (log intensity, higher = more binding, comparable within an allelic series) and the binding signal [3] was 6.57 upbm affinity estimate (log intensity, higher = more binding, comparable within an allelic series). The binding signal [4] was 6.5 upbm affinity estimate (log intensity, higher = more binding, comparable within an allelic series) and the binding signal [5] was 6.53 upbm affinity estimate (log intensity, higher = more binding, comparable within an allelic series).
In the case of CCGGCCGA, the binding signal [1] is reported as 6.49 upbm affinity estimate (log intensity, higher = more binding, comparable within an allelic series), the binding signal [2] is reported as 6.45 upbm affinity estimate (log intensity, higher = more binding, comparable within an allelic series) and the binding signal [14] is reported as 6.73 upbm affinity estimate (log intensity, higher = more binding, comparable within an allelic series). For the same sequence, the binding signal [3] was 6.51 upbm affinity estimate (log intensity, higher = more binding, comparable within an allelic series), the binding signal [15] was 6.72 upbm affinity estimate (log intensity, higher = more binding, comparable within an allelic series) and the binding signal [4] was 6.49 upbm affinity estimate (log intensity, higher = more binding, comparable within an allelic series). For the same sequence, the binding signal [17] was 6.59 upbm affinity estimate (log intensity, higher = more binding, comparable within an allelic series) and the binding signal [5] was 6.54 upbm affinity estimate (log intensity, higher = more binding, comparable within an allelic series).
